Test results as given in PubChem BioAssay (NCATS).
Inconclusive results are not listed. A call without a number means that no potency is given here. The source made the active and inactive calls. Calls come from the whole dose curve; as a rule, active = well fitted curve in the direction sought with a large enough effect; inconclusive = small, poorly fitted or top-dose-only effect, or another doubt; inactive = no such curve, though single readings can be large; an effect the other way counts as inactive or inconclusive.

Legend:
[1] = qHTS Screen of the MIPE 4.0 Collection Against Ewings Sarcoma (TC32) (AID 1259256); note: nearly all actives have a fitted effect of over 45% in size
Procedure, shortened: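 Compound titrations go onto adherent log-phase cells 4 h after seeding, incubate 48 h at 37C, then CellTiter-Glo luminescence reports viability relative to DMSO and cell-free controls.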

[2] = P-glycoprotein substrates identified in KB-8-5-11 adenocarcinoma cell line, qHTS therapeutic library screen (AID 1346987); note: nearly all actives have a fitted effect of over 65% in size
Procedure, shortened: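 KB-8-5-11: colchicine-selected sub-line of KB-3-1 over-expressing P-gp; assay medium lacked colchicine. 72 h drug exposure at 37 degree C, CellTiter-Glo.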

[3] = NS1 protein of Zika virus - qHTS assay to identify small molecule inhibitors in human HEK 293 cells (AID 1347053); note: nearly all actives have a fitted effect of over 55% in size
Procedure, shortened: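 HEK 293 cells, seeded 20 h at 37 C, were pretreated with compound 1 h, then infected with ZIKV MR766 (MOI = 0.5) for 24 h. NS1 was read by TR-FRET with two anti-NS1 antibodies, normalized to uninfected and infected wells.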

[4] = qHTS of pediatric cancer cell lines to identify multiple opportunities for drug repurposing: Primary screen for TC32 cells (AID 1347089); note: nearly all actives have a fitted effect of over 60% in size
Procedure, shortened: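 Luminescent CellTiter-Glo read-out of metabolically active TC32 cells after 48 h compound exposure. Primary: MIPE 11-point, 0.78 nM–46 µM; NPC 8-point, 0.59 nM–46 µM. Confirmatory: 11-point dilutions.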

[5] = qHTS of pediatric cancer cell lines to identify multiple opportunities for drug repurposing: Primary screen for DAOY cells (AID 1347090); note: nearly all actives have a fitted effect of over 55% in size
Procedure, shortened: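 Eight- or eleven-point concentration series, 48 h treatment at 37 degrees C in growth media; readout CellTiter-Glo luminescence. Potency and efficacy were taken from the concentration-response curves.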
Potency is the fitted concentration of half-maximal effect.

SMILES	Potency [1]	Potency [2]	Potency [3]	Potency [4]	Potency [5]
N#CC(=C(O)c1ccc(Cl)cc1Cl)c1nc2cc(Cl)ccc2c(=O)[nH]1	inactive	inactive	inactive	inactive	inactive
CC1(C)CC(O)CC(C)(C)N1[O]	inactive	inactive	inactive	inactive	inactive
O=C(NNC(=O)c1ccc(CNS(=O)(=O)c2ccc(F)c(Cl)c2)cc1)c1ccccc1	inactive	inactive	inactive	inactive	inactive
O=C(O)CCCCCC(=O)NN=C1CCCC1	inactive	inactive	inactive	inactive	inactive
CC(C)(C)[N+]([O-])=Cc1ccc(S(=O)(=O)O)cc1S(=O)(=O)O	inactive	inactive	inactive	–	inactive
COc1cc2c(Nc3ccc(Cl)c(Cl)c3F)ncnc2cc1OCC1C[C@@H]2CN(C)C[C@H]2C1	13.2 µM (active)	18.7 µM (active)	inactive	–	0.935 µM (active)
CC(C)(O)CC[C@@H](O)[C@](C)(O)[C@H]1CC[C@@]2(O)C3=CC(=O)[C@@H]4C[C@@H](O)[C@@H](O)C[C@]4(C)[C@@H]3CC[C@]12C	inactive	inactive	inactive	–	inactive
Cc1ccc(-n2[nH]c(C)c(N=Nc3cccc(-c4cccc(C(=O)O)c4)c3O)c2=O)cc1C	6.62 µM (active)	inactive	inactive	–	18.7 µM (active)
C[C@H](NC(=O)C(C#N)=Cc1cccc(Br)n1)c1ccccc1	18.7 µM (active)	20.9 µM (active)	–	inactive	–
OC[C@H]1OC(O)C[C@@H](O)[C@H]1O (stereo partly specified)	inactive	inactive	inactive	inactive	inactive
CC[C@]12C=CCN3CC[C@@]4(c5cc([C@@]6(C(=O)OC)C[C@H]7C[C@@H](C(C)(F)F)CN(Cc8c6[nH]c6ccccc86)C7)c(OC)cc5N(C)[C@H]4[C@@](O)(C(=O)OC)[C@H]1OC(C)=O)[C@@H]32	inactive	0.743 µM (active)	7.43 µM (active)	–	0.0296 µM (active)
Cc1nc(NC(=O)N2CCC[C@@H]2C(N)=O)sc1-c1ccnc(C(C)(C)C(F)(F)F)c1	6.62 µM (active)	6.62 µM (active)	inactive	–	7.43 µM (active)
Nc1cccc2c1C(=O)N(C1CCC(=O)NC1=O)C2=O (stereo unspecified)	0.0042 µM (active)	inactive	inactive	–	inactive
CC[C@H]1OC(=O)[C@H](C)[C@@H](O[C@H]2C[C@@](C)(OC)[C@@H](O)[C@H](C)O2)[C@H](C)[C@@H](O[C@@H]2O[C@H](C)C[C@H](N(C)C)[C@@H]2O)[C@](C)(OC)C[C@@H](C)C(=O)[C@H](C)[C@@H](O)[C@]1(C)O	inactive	inactive	inactive	–	inactive
C[C@]12CC[C@@H]3c4ccc(O)cc4CC[C@H]3[C@H]1CC[C@H]2O	16.6 µM (active)	7.43 µM (active)	inactive	inactive	18.7 µM (active)
Cc1onc(-c2ccccc2)c1C(=O)N[C@@H]1C(=O)N2[C@@H](C(=O)O)C(C)(C)S[C@@H]12	inactive	inactive	inactive	–	inactive
CC(C)(O)[C@H]1CC[C@@](C)([C@H]2[C@@H](O)C[C@@]3(C)[C@@H]4C[C@H](O[C@@H]5O[C@H](CO)[C@@H](O)[C@H](O)[C@@H]5O)[C@H]5C(C)(C)[C@@H](O[C@@H]6OC[C@@H](O)[C@H](O)[C@@H]6O)CC[C@@]56C[C@@]46CC[C@]23C)O1	inactive	inactive	inactive	inactive	inactive
Cn1cnc(=N)c2[nH]cnc21	0.132 µM (active)	10.5 µM (active)	–	–	1.18 µM (active)
CC(C)NC[C@@H](C(=O)N1CCN(c2ncnc3c2[C@H](C)C[C@H]3O)CC1)c1ccc(Cl)cc1	2.64 µM (active)	inactive	–	–	5.9 µM (active)
Nc1nc(=O)n([C@H]2C[C@H](O)[C@@H](CO)O2)cc1F	0.0296 µM (active)	4.18 µM (active)	–	0.829 µM (active)	inactive
C[C@H]1[C@@H](OC(=O)CCC(=O)O)O[C@@H]2O[C@@]3(C)CC[C@@H]4[C@H](C)CC[C@@H]1[C@@]24OO3	9.35 µM (active)	16.6 µM (active)	–	14.7 µM (active)	11.8 µM (active)
Nc1ccn(C2CO[C@H](CO)O2)c(=O)n1 (stereo partly specified)	inactive	inactive	–	inactive	inactive
COc1ccc2c(c1OC)C(=O)OC2[C@H]1c2c(cc3c(c2OC)OCO3)CCN1C (stereo partly specified)	inactive	1.87 µM (active)	–	1.04 µM (active)	0.469 µM (active)
